# Screening data deposited in PubChem by National Center for Advancing Translational Sciences (NCATS).
# JMJD2E inh = qHTS Assay for Inhibitors of Human Jumonji Domain Containing 2E (JMJD2E). Lysine-specific demethylase 4E (Homo sapiens), B2RXH2. JMJD2E catalytic domain, FDH-coupled NADH fluorescence (FDH is formaldehyde dehydrogenase). Potency, µM (titrated, usually from 57.1 µM), for inactives: at the highest dose activity change, negative = inhibition, actives largely listed as inhibitors. actives 1.6% (n = 230,000). AID 2147, 2009; active means well fitted inhibition curve with a large enough effect, not every such curve was filed as active; inconclusive means small, poorly fitted or top-dose-only effect, or another doubt; inactive means no such curve, though single readings can be large or run the other way;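 further: potency means the concentration at half of the fitted maximal effect; 0% = wells with enzyme and -100% = buffer wells without enzyme; nearly all actives have a fitted effect of over 50% in size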
# CBFb-RUNX1 inh = qHTS Assay for Compounds Blocking the Interaction Between CBF-beta and RUNX1 for the Treatment of Acute Myeloid Leukemia | Runt-related transcription factor 1 (Homo sapiens) + Core-binding factor subunit beta … | AlphaScreen CBFb-His/RUNX1-biotin binding, biochemical | Potency, µM (top dose mostly 59.8 µM), for inactives: at the top dose activity, negative = inhibition, most hits filed as inhibitors | 230,000 tested, under 10 active | AID 1477, 2009; further: % of control where 0% means no effect
# Target sequence (Q01196 whole entry, looked up): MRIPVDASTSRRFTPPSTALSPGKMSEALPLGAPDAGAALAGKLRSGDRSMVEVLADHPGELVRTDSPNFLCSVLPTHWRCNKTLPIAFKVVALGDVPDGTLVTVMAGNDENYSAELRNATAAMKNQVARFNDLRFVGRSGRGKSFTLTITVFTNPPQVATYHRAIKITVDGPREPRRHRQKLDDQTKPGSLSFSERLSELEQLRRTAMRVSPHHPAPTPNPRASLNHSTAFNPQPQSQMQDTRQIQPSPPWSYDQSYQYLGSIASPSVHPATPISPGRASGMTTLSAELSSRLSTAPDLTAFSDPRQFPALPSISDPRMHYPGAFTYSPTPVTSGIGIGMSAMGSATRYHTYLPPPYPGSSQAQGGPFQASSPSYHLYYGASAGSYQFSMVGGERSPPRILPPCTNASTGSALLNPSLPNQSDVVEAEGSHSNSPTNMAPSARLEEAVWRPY
# Target sequence (Q13951 whole entry, looked up): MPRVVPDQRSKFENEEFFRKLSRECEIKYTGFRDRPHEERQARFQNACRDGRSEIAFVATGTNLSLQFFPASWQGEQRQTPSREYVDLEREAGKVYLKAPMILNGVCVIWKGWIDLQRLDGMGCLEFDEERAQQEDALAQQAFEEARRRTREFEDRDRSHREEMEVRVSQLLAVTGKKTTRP
#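 Inhibition was taken as any reduction in AlphaScreen signal from the CBF-beta–RUNX1 pair (His and biotin tags, 30 nM each), measured after compound (15 min) and bead (90 min) incubations at room temperature.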
# Tau fibril FP = qHTS for Inhibitors of Tau Fibril Formation, Fluorescence Polarization; K18 P301L tau heparin fibrillization, Alexa594 FP, 6 h; Microtubule-associated protein tau (Homo sapiens), P10636; actives 0.39% (n = 280,000); Potency, µM (titrated, usually from 57.7 µM), without a hit: at the top dose activity, negative = inhibition, most hits filed as inhibitors; further: potency means the concentration at half of the fitted maximal effect; on the % scale 0 is the no-effect control and ±100 the full control effect; nearly all actives have a fitted effect of over 55% in size
# Target sequence (P10636 561-689 P618L limits assumed): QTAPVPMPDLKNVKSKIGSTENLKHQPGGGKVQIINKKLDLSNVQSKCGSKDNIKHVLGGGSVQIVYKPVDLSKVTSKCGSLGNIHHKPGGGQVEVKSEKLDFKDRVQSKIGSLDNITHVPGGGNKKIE
#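 Steps: dispense K18 P301L tau (15 uM plus 0.24 uM Alexa 594 tracer, final) in pH 7 sodium acetate; add compound; add heparin (20 uM final); incubate 6 hr, 37 C; add ThT (30 uM final); after 1 hr ambient, read FP.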
# Tau fibril ThT = qHTS for Inhibitors of Tau Fibril Formation, Thioflavin T Binding | Microtubule-associated protein tau (Homo sapiens), P10636 | recombinant tau K18 P301L, heparin-induced fibrillization, ThT fluorescence | Potency, µM (titrated, usually from 57.4 µM), for the others: at the highest dose activity, negative = inhibition, hits mostly inhibitors | actives 2.1% (n = 270,000); further: potency means the concentration at half of the fitted maximal effect; on the % scale 0 is the no-effect control and ±100 the full control effect; nearly all actives have a fitted effect of over 55% in size
#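 Tau K18 P301L fragment (15 uM unlabeled plus 0.24 uM Alexa 594-labeled) in 100 mM sodium acetate pH 7 with compound, fibrillization induced by 20 uM heparin for 6 hr at 37 C. Thioflavin T (30 uM) added, fluorescence read after 1 hr (ex 450, em 510 nm).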
# Lamin A splicing = qHTS Assay for Modulators of Lamin A Splicing | AID 1487, 2009 | HeLa LMNA splicing GFP/RFP minigene ratio, 48 h | Potency, µM (top dose mostly 46.1 µM), for inactives: top-dose ratio change, negative = inhibition, most hits filed as inhibitors | actives 0.01% (n = 200,000); active means well fitted inhibition curve with a large enough effect in the signal ratio, with a control signal flat, not every such curve was filed as active; inconclusive means small, poorly fitted or top-dose-only effect, or effect the other way, or a change in a side signal; the % refers to the signal ratio; further: potency means the concentration at half of the fitted maximal effect; on the % scale 0 is the no-effect control and ±100 the full control effect
#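 S3 HeLa stable clones carrying a lamin A-EGFP splicing minigene plus DsRed2 were seeded at 600 cells/well in Opti-MEM with 2% FBS, pin-dosed and incubated 48 h at 37°C. Acumen cytometry (488 nm) gave the GFP/RFP total-intensity ratio.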
# Tau fluor counter = Counterscreen qHTS for Inhibitors of Tau Fibril Formation, Fluorescence Polarization; tau K18 P301L (four-repeat tau fragment) Alexa594 fluorescence, heparin fibrillization; Potency, µM (titrated, usually from 57.7 µM), inactives show top-dose activity change, negative = decrease; actives 0.93% (n = 280,000); AID 1463, 2008; further: potency means the concentration at half of the fitted maximal effect; on the % scale 0 is the no-effect control and ±100 the full control effect; nearly all actives have a fitted effect of over 55% in size
#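 Human K18 P301L tau (15 uM unlabeled plus 0.24 uM Alexa 594-labeled, final) in 100 mM sodium acetate pH 7 was mixed with compound and 20 uM heparin and incubated 6 hr at 37 C.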
# Starred values were filed as active, the others as inactive; ? = inconclusive; . = no result given; [ ] = dose if it differs, or a comment. This is a sample that favours compounds with a hit; in the whole collection about 3.2% have one here. Unless noted, the call rests on the fitted dose curve; in most records, active means well fitted curve in the direction sought with a large enough effect; inconclusive means small, poorly fitted or top-dose-only effect, or another doubt; inactive means no such curve, though single readings can be large; an effect the other way counts as inactive or inconclusive.
SMILES,JMJD2E inh,CBFb-RUNX1 inh,Tau fibril FP,Tau fibril ThT,Lamin A splicing,Tau fluor counter
CCOC(=O)c1c(C)sc(-c2c(-c3ccccc3)[nH]c3[nH]c(=O)[nH]c(=O)c23)c1O,.,.,4%,?,?,6.3µM*[quencher]
Cc1nn(Cc2ccccc2)c(C)c1/C=N/NC(=O)CNc1cccc(C(F)(F)F)c1,-13%,-1%,-4%,-7%,-24%,?
Cc1ncsc1C(=O)N1N=C2/C(=C/c3ccc(N4CCOCC4)cc3)CCCC2C1c1ccc(N2CCOCC2)cc1 (stereo unspecified),-1%,-11%,5%,14µM*,11%,-22%
CCN(CC)c1ccc(NC(=O)CN2C(=O)c3cccnc3Oc3ccccc32)c(C)c1,.,.,0%,?,-20%[46 µM],-24%
CC1(C)CC(=O)C(C(c2ccco2)C2C(=O)CC(C)(C)CC2=O)C(=O)C1,-21%,9%,?,28µM*,-3%,-24%
CCOc1cc(/C=N\NC(=O)c2ccc(NC(=O)CC)cc2)ccc1OC(=O)c1ccccc1,-2%,0%,?,-19%,4%,-22%
CCOc1cc(/C=N/NC(=O)c2cc(C)[nH]n2)ccc1OC(=O)c1ccc([N+](=O)[O-])cc1,-5%,-1%,-3%,?,9%,?
Nc1nonc1N/N=C/c1c(O)ccc2ccccc12,-13%,-9%,5%,?,.,10µM*[quencher]
O=C(Nc1cccc(C(F)(F)F)c1)Oc1ccc(Cl)c2cccnc12,?,-5%,20µM*,-15%,.,?
Cc1nc2c(c(=O)[nH]1)CSCC2,.,16%,.,.,.,.
C[C@@H](C(=O)Nc1ccc2ccccc2c1)[C@@H]1C[C@@]1(C)[C@@H](NS(=O)(=O)c1ccc2ccccc2c1)c1ccccc1,14µM*,4%,?,-4%,.,-23%
CCCCCCCCCCCCC/C=C/[C@@H](O)[C@H](CO)NC(=O)CCCCC,.,28%,.,.,.,.
Cc1c(C(=O)O)c(O)cc2c1C(=O)c1c(O)c([C@H]3O[C@H](CO)[C@@H](O)[C@H](O)[C@H]3O)c(O)c(O)c1C2=O,7.9µM*,?,-9%,?,-13%,?
Cc1nc(-c2ccc(O)c(O)c2)cs1,16µM*,-28%,0%,?,15%,-28%
COc1cccc([C@@H]2Oc3ccc(OC)cc3C(=O)[C@H]2OC(=O)NCCc2ccc(OC)c(OC)c2)c1,14%,?,-4%,?,.,-13%
Cc1nc2ccc(-c3nc4cc(N)ccc4o3)cc2[nH]1,?,11%,-1%,?,-20%,-23%
N#Cc1c(/N=C/c2ccco2)sc2c1CCCCC2,0%,-24%,-10%,4.5µM*,-2%,-23%
CCOCCCNC(=O)Cn1nc(C)n2c(cc3cc(C)ccc32)c1=O,.,.,-1%,-1%,.,4%
COc1cc(C(C#N)N2N=C(c3ccccc3)CC2c2ccccc2)ccc1O (stereo unspecified),-25%,9%,-2%,-19%,-2%,-13%
CN=c1scc(C)n1/N=C/c1cc(Br)c(O)c(OC)c1,-9%,-17%,6%,13µM*,-16%[46 µM],?
CCOc1ccc(NC(=O)c2c(NCc3cc(OC)c(OC)cc3OC)sc3c2CCCC3)cc1,.,.,4%,?,?,?
NC(CO)C(=O)NNCc1ccc(O)c(O)c1O (stereo unspecified),2.2µM*,6%,3.2µM*,3.2µM*,?,?
O=C(Cn1c(=O)n(Cc2nc(-c3ccccc3)no2)c(=O)c2ccccc21)Nc1cccc(C(F)(F)F)c1,.,.,10µM*,19%,.,?
O=C1NC(=Nc2ccc3ccccc3c2)S/C1=C/c1ccco1,-2%,?,?,14µM*,-19%[46 µM],?
Nc1c(C(=O)Nc2ccc(F)cc2)sc2nc(-c3ccco3)ccc12,?,.,2%,6.3µM*,?,?
SMILES,JMJD2E inh,CBFb-RUNX1 inh,Tau fibril FP,Tau fibril ThT,Lamin A splicing,Tau fluor counter
CN1CCN(c2ccnc(-c3ccc(N(C)C)cc3)n2)CC1,.,.,.,.,-5%,.
Cc1ccc2c(c1)c1c(c(=O)n(Cc3ccccc3)c(=O)n1CC(=O)Nc1ccccc1F)n2C,.,.,-5%,10%,.,0%
CCc1ccc(N=C2NC(=O)CC(C(=O)Nc3ccc(OC)cc3)S2)cc1 (stereo unspecified),.,.,-2%,-17%,.,-15%
O=C(/C=C/c1ccc(O)c(O)c1)c1ccc(O)cc1O,.,-12%,.,.,.,.
CC(C)(C)OC(=O)N1CCC(c2c(C(=O)NCc3ccco3)cnn2-c2ccccc2Cl)CC1,.,.,-7%,?,-5%[46 µM],-17%
O=[N+]([O-])c1cc([N+](=O)[O-])c2c(=Nc3ccccc3)n(-c3ccccc3)n(O)c2c1,?,?,?,14µM*,?,16µM*[quencher]
O=C(Nc1ccc(Cl)c(Cl)c1)Nc1nc(-c2ccccc2)cs1,-4%,10%,18µM*,12%,?,?
COc1ccc(Br)cc1CNc1ccc2[nH]c(=O)[nH]c2c1,?,?,11%,?,?,-24%
O=C1c2ccccc2C(=O)N1CCSc1n[nH]c(=S)s1,?,2%,-11%,-14%,4%,-8%
CCCCNc1cc(N2CCN(C3CCCCC3)CC2)c2noc3c2c1C(=O)c1ccccc1-3,.,.,7%,16µM*,.,?
COc1ccccc1N1CCN(CC(O)COCCOc2ccc(Br)cc2)CC1 (stereo unspecified),-12%,?,6%,-11%,?,-7%
N#CC1=C(N)N=C(SCc2cccc3ccccc23)C(C(N)=O)C12CCCCC2 (stereo unspecified),5%,-13%,-6%,20µM*,-2%,?
Cc1[nH][nH]c(=O)c1C(c1ccc(-c2cccc(C(=O)O)c2)o1)c1c(C)[nH][nH]c1=O,26%,-26%,?,14µM*,15%[46 µM],-26%
CCOC(=O)N1CCN(c2cc(NCCC(=O)O)c3c4c(onc24)-c2ccccc2C3=O)CC1,-23%,?,32µM*,11µM*,1%,?
Cc1ccc(-c2nc(SCC(=O)Nc3cc(S(=O)(=O)N4CCCCC4)ccc3Cl)n[nH]2)cc1,3%,-5%,22µM*,1%,?,?
O=C(O)CCCN1C(=O)/C(=C/c2ccc(-c3nc4ccccc4s3)o2)SC1=S,-2%,1%,-13%,1.6µM*,16%,-28%
CC[C@@H]1C(c2ccc(F)cc2)=NN(c2ccccc2)[C@H]1C(=O)N1CCOC1=O,.,?,-4%[81.3 µM],-10%[81.4 µM],.,?
CN1CCN(c2ncc3nc(-c4cccc(C#N)c4)c(=O)n(C[C@H]4CCCO4)c3n2)CC1,.,.,.,.,-11%,.
Cn1nnnc1SCC1=C(C(=O)O)N2C(=O)C(NC(=O)C(O)c3ccccc3)C2SC1 (stereo unspecified),?,9%,?,?,.,-10%
